Results published in PubChem BioAssay AID1611 (NINDS Approved Drug Screening Program, 2009).

Assay: inducers of human heat shock response, cell-based, HSE luciferase (AID 1611)
Conditions: human cells, HSE-luciferase heat shock reporter; stronger effect = higher value

| Compound | fold change |
| --- | --- |
| COC(=O)C1=C(C)NC(C)=C(C(=O)OC)C1c1ccccc1[N+](=O)[O-] | 1.12 |
| O=C(O)C1=CCNCC1 | 1.18 |
| Nc1ncnc2c1ncn2[C@@H]1O[C@H](CO)[C@@H](O)[C@@H]1O | 1.52 |
| Cc1nnc(SCC2=C(C(=O)O)N3C(=O)[C@@H](NC(=O)Cn4cnnn4)[C@H]3SC2)s1 | 0.8 |
| CN(Cc1cnc2nc(N)nc(N)c2n1)c1ccc(C(=O)N[C@@H](CCC(=O)O)C(=O)O)cc1 | 0.91 |
| CC(=O)[C@@]1(O)CCC2C3C[C@H](C)C4=CC(=O)C=CC4(C)[C@@]3(F)[C@@H](O)C[C@@]21C (stereo not given in full) | 1.43 |
| CCCCCCOc1ccccc1C(N)=O | 0.59 |
| CN(C)C(=O)Oc1cccc([N+](C)(C)C)c1 | 1.23 |
| O=C(O)CCC(=O)c1ccc(-c2ccccc2)cc1 | 1.02 |
| CN(C)CC/C=C1\c2ccccc2Sc2ccc(Cl)cc21 | 1.34 |
| NNCCc1ccccc1 | 0.93 |
| CN(C)C(=O)C(CCN1CCC(O)(c2ccc(Cl)cc2)CC1)(c1ccccc1)c1ccccc1 | 1.52 |
| Nc1ncn([C@@H]2O[C@H](CO)[C@@H](O)[C@H]2O)c(=O)n1 | 1.3 |
| Cc1ccc(S(=O)(=O)NC(=O)NN2CCCCCC2)cc1 | 0.73 |
| CC(Cc1ccc(O)c(O)c1)(NN)C(=O)O (stereo not given) | 1.02 |
| CC(=O)Oc1cccc(O)c1 | 0.84 |
| O=C1c2c(O)cccc2Cc2cccc(O)c21 | 0.93 |
| NC[C@H]1O[C@H](O[C@H]2[C@H](O)[C@@H](O[C@H]3O[C@H](CO)[C@@H](O)[C@H](N)[C@H]3O)[C@H](N)C[C@@H]2N)[C@H](O)[C@@H](O)[C@@H]1O | 1.87 |
| C=Cc1c(C)c2cc3[nH]c(cc4nc(cc5nc(cc1[nH]2)C(C)=C5CCC(=O)O)C(CCC(=O)O)=C4C)c(C)c3C=C | 1.09 |
| O=C1c2ccccc2C(=O)C1c1ccccc1 | 331 |

| Compound | fold change |
| --- | --- |
| CC(=O)OCC1=C(C(=O)O)N2C(=O)[C@@H](NC(=O)Cc3cccs3)[C@H]2SC1 | 1.09 |
| NS(=O)(=O)c1cc2c(cc1Cl)NCNS2(=O)=O | 0.97 |
| CC(C)=CCC/C(C)=C/CO | 3.1 |
| Cc1ncc([N+](=O)[O-])n1CCO | 1.2 |
| C[C@H](CS)C(=O)N1CCC[C@H]1C(=O)O | 0.72 |
| O=C(O)C1CCCNC1 (stereo not given) | 0.81 |
| CCN(CCCCOC(=O)c1ccc(OC)c(OC)c1)C(C)Cc1ccc(OC)cc1 (stereo not given) | 1.27 |
| COc1cccc(OC)c1C(=O)N[C@@H]1C(=O)N2[C@@H]1SC(C)(C)[C@@H]2C(=O)O | 0.82 |
| CCN1CCN(C(=O)NC(C(=O)NC2C(=O)N3C(C(=O)O)=C(CSc4nnnn4C)CSC23)c2ccc(O)cc2)C(=O)C1=O (stereo not given) | 0.74 |
| CO/N=C(/C(=O)NC1C(=O)N2C(C(=O)O)=C(COC(N)=O)CSC12)c1ccco1 (stereo not given) | 1 |
| c1ccc2[nH]c(-c3cscn3)nc2c1 | 0.81 |
| OCC(O)CN1CCN(c2ccccc2)CC1 (stereo not given) | 0.82 |
| O=C(O)c1cc2cc(Cc3cccnc3)ccc2o1 | 0.83 |
| CC(C)NNC(=O)c1ccncc1 | 1.02 |
| CCn1cc(C(=O)O)c(=O)c2ccc(C)nc21 | 0.98 |
| CC(=O)OCC1=C(C(=O)O)N2C(=O)[C@@H](NC(=O)CSc3ccncc3)[C@H]2SC1 | 0.82 |
| CCCCCC(C)N (stereo not given) | 1.8 |
| O=C(O)c1cn(C2CC2)c2cc(N3CCNCC3)c(F)cc2c1=O | 1.5 |
| CCC(=O)O[C@H]1[C@H](O[C@@H]2[C@@H](C)[C@H](O[C@H]3C[C@@](C)(OC)[C@@H](O)[C@H](C)O3)[C@@H](C)C(=O)O[C@H](CC)[C@@](C)(O)[C@H](O)[C@@H](C)C(=O)[C@H](C)C[C@@]2(C)O)O[C@H](C)C[C@@H]1N(C)C | 1.55 |
| Cn1nnnc1SCC1=C(C(=O)O)N2C(=O)C(NC(=O)C(O)c3ccccc3)C2SC1 (stereo not given) | 1.15 |
